Compound activity: PubChem BioAssay, National Center for Advancing Translational Sciences (NCATS)
HT1080 IDH1KD tx: toxicity to HT-1080 IDH1 knockdown cells (counter line); HT-1080 IDH1 knockdown viability, ATP luminescence, 48 h; Potency, µM (highest dose often 46.1 µM), for the others: at the top dose activity, negative = toxicity, most hits filed as cytotoxic; actives 2% (n = 360,000); AID 686971;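 further: 0% = DMSO wells and -100% = cell-free medium wells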
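Using the IDH1-knockdown HT-1080 line run in the same batch and compound series as the NT line, viability after 48 h at 37 °C was determined by CellTiter-Glo luminescence and expressed as % activity.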
DT40 TDP1 CPT: DT40-hTDP1 cell growth loss with CPT | chicken DT40 Tdp1-/-;hTDP1 cells + 20 nM CPT, ATP luminescence, 48 h | Potency, µM (doses to about 46.2 µM), for the others: at the top dose activity change, negative = growth inhibition, most hits filed as inhibitors | actives 12% (n = 420,000); further: on the % scale 0 is the no-effect control and ±100 the full control effect; nearly all actives have a fitted effect of over 55% in size
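Chicken DT40 Tdp1-/- cells stably complemented with human TDP1 were seeded at 400 cells/well in medium containing 20 nM camptothecin, exposed to pin-transferred compounds, and grown at 37 °C for at least 48 hr. Viability was read as ATP luminescence.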
HT1080NT lethal: kills 2HG-producing HT-1080-NT fibrosarcoma cells; HT-1080-NT fibrosarcoma viability, CellTiter-Glo ATP luminescence, 48 h; AID 686970; Potency, µM (series often up to 46.1 µM), for inactives: at the highest dose activity, negative = less viability, hits mostly cytotoxic; actives 1.6% (n = 360,000);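 further: NT is the 2HG producing partner of a matched IDH1 knockdown line; 0% = DMSO-treated cells and -100% = media-only wells without cells; nearly all actives have a fitted effect of over 55% in size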
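Fibrosarcoma NT cells, 750 per well in 5% FBS RPMI, were exposed to compound for 48 hours. Viability: CellTiter-Glo luminescence.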
TGFb SMAD3 inh: inhibitors of TGF-b signaling | HepG2 CAGA-GFP TGF-b/SMAD3 reporter, GFP fluorescence, 18 h; TGF-beta stimulated, 500 pg/mL final | Potency, µM (highest dose often 46.1 µM), without a hit: top-dose activity, negative = inhibition, most hits filed as inhibitors | actives 1.2% (n = 410,000); further: on the % scale 0 is the no-effect control and ±100 the full control effect; nearly all actives have a fitted effect of over 65% in size
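TGF-beta reporter screen: HEPG2 CAGA-GFP, 1% FBS, 500 pg/mL TGF-beta final, 18 h; per-cell GFP summed per well; curves fitted and categorized by class.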
TDP1 cell noCPT: qHTS for Inhibitors of human tyrosyl-DNA phosphodiesterase 1 (TDP1): qHTS in cells in absence of CPT | Potency, µM (highest dose often 46.2 µM), for the others: top-dose activity change, negative = growth inhibition, actives largely listed as inhibitors | DT40 Tdp1-/- hTDP1 cells, no CPT, ATP luminescence, 48 h | AID 686978, 2013 | actives 15% (n = 420,000); further: on the % scale 0 is the no-effect control and ±100 the full control effect; nearly all actives have a fitted effect of over 55% in size
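Chicken DT40 Tdp1-/- cells complemented with human TDP1, screened without camptothecin (DMSO vehicle only), 400 cells/well. Compounds pin-transferred, cells incubated at 37 °C for at least 48 hr. Growth read as ATP-dependent luminescence (CellTiter-Glo, 30 min at RT).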
HepG2 viability: counter-screen for TGF-b inhibitors: cytotoxicity in HepG2 cells; HepG2 CAGA-GFP viability, ATP luminescence, 18 h; Potency, µM (highest dose often 46.1 µM), for inactives: at the top dose activity change, negative = cytotoxicity, hits mostly cytotoxic; actives 0.76% (n = 410,000)
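CellTiter-Glo luminescence gave cytotoxicity after 18 hours at 37 degrees C. The cells were HepG2 CAGA-GFP in 1% FBS DMEM, stimulated with 500 pg/mL TGF-beta after compound addition. %Activity was normalised to no-cell wells (complete cell-killing) and DMSO (no toxicity), and curves were fitted and classified.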
Starred values were filed as active, the others as inactive; ? = inconclusive; · = not tested or not shown; [ ] = remark or other dose. An excerpt weighted towards active compounds, which were near 17% of everything screened. The call rests on the fitted dose curve; in most records, active means well fitted curve in the direction sought with a large enough effect; inconclusive means small, poorly fitted or top-dose-only effect, or another doubt; inactive means no such curve, though single readings can be large; an effect the other way counts as inactive or inconclusive. Potency means the concentration at half of the fitted maximal effect.

SMILES | HT1080 IDH1KD tx | DT40 TDP1 CPT | HT1080NT lethal | TGFb SMAD3 inh | TDP1 cell noCPT | HepG2 viability
COc1ccccc1/C=C/C=N/NC(=O)CCn1cnc2ccccc21 | 15µM* | 16µM* | 10µM* | -1% | 10µM* | -7%
O=C(COC(=O)C1CC1)NCCc1ccc(Cl)cc1 | 11% | 5% | 6% | 12% | -6% | -3%
COc1ccccc1C(=O)Nn1c(C)nc2ccccc2c1=O | -5% | 10µM* | 1% | -18% | ? | 10%
O=C(CCl)c1ccc2c(c1)CCN2C(=O)C1CCCCC1 | ? | 1.3µM* | 23µM* | ? | 1.6µM* | -25%
CC(C)(C)OC(=O)N1CCC(C(=O)Nc2cccc(C(=O)NCCCc3ccccc3)c2)CC1 | -23% | 15µM* | -26% | 2% | 21µM* | -3%
COc1ccc(C(=O)COC(=O)c2cc3ccccc3oc2=O)c(OC)c1 | 11% | -6% | 14% | 0% | -5% | -8%
Cc1cc(Br)ccc1NC(=O)C1CCN(S(=O)(=O)c2ccc(Br)s2)CC1 | · | -12% | · | -7% | -29% | -7%
COc1ccc(-c2coc3c(C(=O)NCC4CC4)cccc23)c(C)c1 | ? | 6.5µM* | ? | ? | 26µM* | -22%
O=C(CSc1cccc2cccnc12)N/N=C/c1ccc(F)cc1 | -7% | -8% | -8% | -17% | -16% | -14%
COc1ccc(-c2oc(=O)c3cc(OC)c(OC)cc3c2C(F)(F)F)cc1 | 18% | -4% | 7% | 2% | -19% | 2%
O=C(CNC(=O)c1ccccc1F)NNC(=O)c1ccccc1O | -2% | 15% | 0% | -8% | 26% | -19%
Cc1cc(OCC(=O)Nc2ccc(CN3CCOCC3)cc2)c2c(C)cc(=O)oc2c1 | -8% | 18µM* | -7% | 2% | 12µM* | -6%
O=C(Nc1ccccc1-c1nnc(SCc2ccccc2Cl)o1)c1ccccc1 | -6% | ? | -10% | 3% | ? | -6%
Cc1nc2ccccc2n1CC(=O)c1ccc(O)c(O)c1 | 5% | -14% | -2% | -8% | -14% | -15%
COC(=O)C1CCN(C(=O)C2CCCCC2)CC1 | 14% | -11% | 19% | -19% | -7% | 1%
CCOC(=O)CNC(=O)N1CCc2ccc(NC(=O)c3ccccc3Cl)cc2C1 | -28% | 18µM* | -19% | -16% | 8.2µM* | 6%
Cc1cccc(N(Cc2cc3ccc(C)cc3[nH]c2=O)S(=O)(=O)c2ccccc2)c1 | 10% | -28% | 9% | -2% | ? | -2%
COc1ccc(CCCc2nnc(SCC(=O)N/N=C\c3ccc(O)c(OC)c3)o2)cc1C | -20% | 15µM* | -12% | ? | ? | -13%
COc1ccc(CCNC(=O)c2cc(=O)c3cc(C)ccc3o2)cc1 | -2% | 23µM* | -2% | -17% | 13µM* | -22%
Cc1ccc2c(C(=O)CNc3nccs3)c(C)[nH]c2c1 | · | -26% | · | -6% | ? | -22%
CSc1nc(-c2ccccc2)nn1C(=O)c1ccccc1 | 3% | ? | 5% | -1% | 23µM* | -8%
CCCSc1nc(=O)n2cccc(C)c2n1 | -16% | -11% | 18% | 6% | -12% | 0%
O=C(CC1(O)C(=O)Nc2ccc(Br)cc21)c1ccccc1 (stereo not drawn) | -3% | ? | -19% | -8% | 26µM* | -10%
CCCC(=O)Nc1nnc(SCc2cc(=O)c3cc(C)ccc3[nH]2)s1 | · | ? | · | -12% | ? | 8%
Cc1ccc(-c2nnc(Nc3ccc(S(N)(=O)=O)cc3)c3ccccc23)cc1S(=O)(=O)N1CCCCC1 | · | -18% | · | ? | 0% | -2%
SMILES | HT1080 IDH1KD tx | DT40 TDP1 CPT | HT1080NT lethal | TGFb SMAD3 inh | TDP1 cell noCPT | HepG2 viability
O=C(CNc1cccc(S(=O)(=O)N2CCCCC2)c1)Nc1cccc(F)c1 | -15% | -27% | ? | ? | ? | 0%
COc1ccccc1/C=C\C(=O)NCC(=O)N/N=C/c1ccc(O)cc1O | 9.2µM* | ? | ? | ? | ? | -3%
O=C(CSc1nnc2ccccn12)NNC(=O)c1cccc([N+](=O)[O-])c1 | 9% | 9% | 7% | 15% | 6% | 0%
CCC1(C)N=C(c2ccc3c(c2)OCO3)CC(c2ccccc2O)N1 (stereo not drawn) | ? | 13µM* | ? | -20% | 13µM* | -37%
COC(=O)c1c(C)sc(-c2c(-c3cccc(OC)c3)[nH]c3c2c(=O)[nH]c(=O)n3C)c1O | · | -3% | · | -1% | -26% | -3%
CCOc1ccccc1CNC(=O)CN1C(=O)c2cccnc2Oc2ccc(C)cc21 | · | ? | · | ? | ? | -11%
CN(C)C(CNC(=O)c1cccc(S(=O)(=O)N2CCN(c3ccc(F)cc3)CC2)c1)c1ccccc1 (stereo not drawn) | 15µM* | 15µM* | ? | ? | 9.2µM* | -23%
N=c1n(CC(=O)c2ccc([N+](=O)[O-])cc2)c2ccccc2n1Cc1ccccc1Cl | -9% | 2.9µM* | -1% | -2% | 2.9µM* | -5%
OC[C@@H](O)[C@@H](O)[C@H](O)[C@H](O)CO | 19% | -2% | 29% | -9% | -1% | 4%
O=C(CS(=O)(=O)Cc1ccccc1)N1CCN(c2cccc(C(F)(F)F)c2)CC1 | -5% | ? | 0% | -6% | ? | -28%
CC1(c2ccc3c(c2)OCCO3)NC(=O)N(CC(=O)Nc2ccccc2SCC#N)C1=O (stereo not drawn) | 11% | 12% | 6%[9.24 µM] | 5% | 13% | 0%
NC(=O)C1CCCN(C(=O)c2cccc(S(=O)(=O)N3CCCCCC3)c2)C1 (stereo not drawn) | 2% | 5% | 1%[9.24 µM] | -12% | 8% | 0%
CCC1(CC)NC(=O)N(CC(=O)OCC(=O)Nc2cc(OC)ccc2OC)C1=O | 0% | -2% | -8%[9.24 µM] | 30% | 2% | -2%
Cc1c(C(=O)Nc2cccc(C(F)(F)F)c2)sc2nc[nH]c(=O)c12 | · | 16µM* | · | ? | 21µM* | -33%
CC1=NN(c2ccccc2)C(=O)C1N=Nc1ccc(N)cc1 (stereo not drawn) | 23µM* | 15µM* | -17% | -21% | 10µM* | -41%
